# PubChem BioAssay (NCATS)
# Records with an inconclusive call do not appear. Unmarked numbers belong to inactive results. The source made the active and inactive calls. The call rests on the fitted dose curve; in most records, active means well fitted curve in the direction sought with a large enough effect; inconclusive means small, poorly fitted or top-dose-only effect, or another doubt; inactive means no such curve, though single readings can be large; an effect the other way counts as inactive or inconclusive.
# Columns and labels:
# [1] = Quantitative High-Throughput drug screen in 47 multiple myeloma cell lines against the NCATS MIPE library collection: KMS26_JCRB cell viability assay (AID 1918975); further: nearly all actives have a fitted effect of over 45% in size
# In short: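 Inhibition of cell viability is measured here. Each line was plated at 500 cells per well, treated with MIPE 4.0 drugs, kept 48 hours at 37C, then assayed for ATP content by CellTiter-Glo luminescence.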
# [2] = Quantitative High-Throughput drug screen in 47 multiple myeloma cell lines against the NCATS MIPE library collection: MMM1_PLB cell viability assay (AID 1918976); further: nearly all actives have a fitted effect of over 35% in size
# In short: (§1)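 qHTS format: cells plated (500/well), pin-dosed with MIPE 4.0 compounds, kept 48 h at 37 °C. Readout was CellTiter-Glo luminescence, median RLU.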
# [3] = Quantitative High-Throughput drug screen in 47 multiple myeloma cell lines against the NCATS MIPE library collection: MOLP8_DSMZ cell viability assay (AID 1918977); further: nearly all actives have a fitted effect of over 45% in size
# In short: as §1
# [4] = Quantitative High-Throughput drug screen in 47 multiple myeloma cell lines against the NCATS MIPE library collection: NCIH929_DSMZ cell viability assay (AID 1918978); further: nearly all actives have a fitted effect of over 35% in size
# In short: as §1
# [5] = Quantitative High-Throughput drug screen in 47 multiple myeloma cell lines against the NCATS MIPE library collection: MM1S_ATCC cell viability assay (AID 1918980); further: nearly all actives have a fitted effect of over 45% in size
# In short: as §1
# [6] = Quantitative High-Throughput drug screen in 47 multiple myeloma cell lines against the NCATS MIPE library collection: LP1_DSMZ cell viability assay (AID 1918982); further: nearly all actives have a fitted effect of over 35% in size
# In short: as §1
# [7] = Quantitative High-Throughput drug screen in 47 multiple myeloma cell lines against the NCATS MIPE library collection: KMS28PE_JCRB cell viability assay (AID 1918983); further: nearly all actives have a fitted effect of over 35% in size
# In short: as §1
# [8] = Quantitative High-Throughput drug screen in 47 multiple myeloma cell lines against the NCATS MIPE library collection: KMS34_JCRB cell viability assay (AID 1918985); further: nearly all actives have a fitted effect of over 40% in size
# In short: as §1
# [9] = Quantitative High-Throughput drug screen in 47 multiple myeloma cell lines against the NCATS MIPE library collection: OCIMY5_PLB cell viability assay (AID 1918988); further: nearly all actives have a fitted effect of over 65% in size
# In short: as §1
# [10] = Quantitative High-Throughput drug screen in 47 multiple myeloma cell lines against the NCATS MIPE library collection: OPM1_PLB cell viability assay (AID 1918989); further: nearly all actives have a fitted effect of over 40% in size
# In short: as §1
# [11] = Quantitative High-Throughput drug screen in 47 multiple myeloma cell lines against the NCATS MIPE library collection: SKMM1_PLB cell viability assay (AID 1919863); settings: SKMM1 myeloma viability, CellTiter-Glo ATP, 48 h; viability: hits give low values; further: nearly all actives have a fitted effect of over 35% in size
# In short: as §1
# [12] = Quantitative High-Throughput drug screen in 47 multiple myeloma cell lines against the NCATS MIPE library collection: U266_ATCC cell viability assay (AID 1919864); further: nearly all actives have a fitted effect of over 35% in size
# In short: as §1
# [13] = Quantitative High-Throughput drug screen in 47 multiple myeloma cell lines against the NCATS MIPE library collection: XG6_PLB cell viability assay (AID 1919865); further: nearly all actives have a fitted effect of over 40% in size
# In short: as §1
# [14] = Quantitative High-Throughput drug screen in 47 multiple myeloma cell lines against the NCATS MIPE library collection: XG1_PLB cell viability assay (AID 1919866); further: nearly all actives have a fitted effect of over 35% in size
# In short: as §1
# [15] = Quantitative High-Throughput drug screen in 47 multiple myeloma cell lines against the NCATS MIPE library collection: OCIMY1_PLB cell viability assay (AID 1918979); further: nearly all actives have a fitted effect of over 35% in size;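 on viability: 100% = DMSO-only wells and 0% = cell-free media-only wells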
# In short: as §1
# [16] = Quantitative High-Throughput drug screen in 47 multiple myeloma cell lines against the NCATS MIPE library collection: MM1R_ATCC cell viability assay (AID 1918981); further: nearly all actives have a fitted effect of over 35% in size
# In short: as §1
# [17] = Quantitative High-Throughput drug screen in 47 multiple myeloma cell lines against the NCATS MIPE library collection: L363_DSMZ cell viability assay (AID 1918984); further: nearly all actives have a fitted effect of over 40% in size
# In short: as §1
# [18] = Quantitative High-Throughput drug screen in 47 multiple myeloma cell lines against the NCATS MIPE library collection: OCIMY7_PLB cell viability assay (AID 1918987); settings: OCI-MY7 myeloma viability, CellTiter-Glo ATP, 48 h; viability (% of DMSO): at 45.8 µM (top of the series); further: nearly all actives have a fitted effect of over 65% in size
# In short: as §1
# [19] = Quantitative High-Throughput drug screen in 47 multiple myeloma cell lines against the NCATS MIPE library collection: VP6_DJ cell viability assay (AID 1919867); further: nearly all actives have a fitted effect of over 40% in size
# In short: as §1
# [20] = Quantitative High-Throughput drug screen in 47 multiple myeloma cell lines against the NCATS MIPE library collection: KMS21BM_JCRB cell viability assay (AID 1918974); settings: ATP luminescence, 48 h; viability: at 45.8 µM (top of the series) unless noted
# In short: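 Steps: seed 500 cells per well; pin-transfer MIPE 4.0 library; incubate 48 h at 37C, 5% CO2, humidified; add CellTiter-Glo, 5 min room temperature; read luminescence.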
# Potency means the concentration at half of the fitted maximal effect.
structure (smiles),measurement,setting,value
CCC(=O)NC[C@H](Cc1ccc(OCCc2nc(-c3ccccc3)oc2C)cc1)NC(C)=CC(=O)c1ccc(C(F)(F)F)cc1,Potency,[1],20.9 µM (active)
same,Potency,[2],20.9 µM (active)
same,Potency,[3],23.5 µM (active)
same,Potency,[4],inactive
same,Potency,[5],1.87 µM (active)
same,Potency,[6],18.7 µM (active)
same,Potency,[7],23.5 µM (active)
same,Potency,[8],23.5 µM (active)
same,Potency,[9],18.7 µM (active)
same,Potency,[10],inactive
same,Potency,[11],18.7 µM (active)
same,Potency,[12],inactive
same,Potency,[13],16.6 µM (active)
same,Potency,[14],5.26 µM (active)
O=C1C(Cl)=C(NCCN2CCOCC2)C(=O)c2ncccc21,Potency,[1],6.62 µM (active)
same,Potency,[2],2.96 µM (active)
same,Potency,[3],2.96 µM (active)
same,Potency,[15],6.62 µM (active)
same,Potency,[5],3.32 µM (active)
same,Potency,[16],3.32 µM (active)
same,Potency,[6],8.33 µM (active)
same,Potency,[7],4.18 µM (active)
same,Potency,[17],3.72 µM (active)
same,Potency,[8],4.18 µM (active)
same,Potency,[18],3.32 µM (active)
same,Potency,[9],2.35 µM (active)
same,Potency,[10],7.43 µM (active)
same,Potency,[11],4.18 µM (active)
same,Potency,[12],5.9 µM (active)
same,Potency,[13],7.43 µM (active)
same,Potency,[14],6.62 µM (active)
same,Potency,[19],7.43 µM (active)
Cc1cc(OCCCc2c(C(=O)O)n(Cc3cccnc3)c3c(-c4c(COc5ccc(N6CCN([S+](C)(=O)[O-])CC6)cc5)nn(C)c4C)cccc23)cc(C)c1Cl,Potency,[1],20.9 µM (active)
same,Potency,[2],14.8 µM (active)
same,Potency,[3],20.9 µM (active)
same,Potency,[4],3.32 µM (active)
same,Potency,[15],13.2 µM (active)
same,Potency,[5],18.7 µM (active)
same,Potency,[6],14.8 µM (active)
same,Potency,[7],23.5 µM (active)
same,Potency,[17],inactive
same,Potency,[9],23.5 µM (active)
same,Potency,[11],23.5 µM (active)
same,Potency,[12],3.32 µM (active)
same,Potency,[13],20.9 µM (active)
CC1(C)CCC2=C(O1)c1ccccc1C(=O)C2=O,Potency,[1],18.7 µM (active)
same,Potency,[2],2.64 µM (active)
same,Potency,[3],20.9 µM (active)
same,Potency,[5],26.4 µM (active)
same,Potency,[16],23.5 µM (active)
same,Potency,[6],20.9 µM (active)
same,Potency,[8],13.2 µM (active)
same,Potency,[18],3.32 µM (active)
same,Potency,[9],18.7 µM (active)
same,Potency,[10],20.9 µM (active)
same,Potency,[11],20.9 µM (active)
same,Potency,[12],20.9 µM (active)
same,Potency,[14],26.4 µM (active)
O=C(Nc1cc(Cl)cc2c1[nH]c1cnccc12)c1cccnc1,Potency,[1],18.7 µM (active)
same,Potency,[2],11.8 µM (active)
same,Potency,[4],1.87 µM (active)
same,Potency,[15],inactive
same,Potency,[5],11.8 µM (active)
same,Potency,[16],1.87 µM (active)
same,Potency,[6],inactive
same,Potency,[7],16.6 µM (active)
same,Potency,[9],16.6 µM (active)
same,Potency,[10],inactive
same,Potency,[12],20.9 µM (active)
same,Potency,[13],2.64 µM (active)
same,Potency,[14],5.26 µM (active)
CCCCCNC(=O)N1CCC(CN(Cc2ccc(Cl)cc2)Cc2ccc([N+](=O)[O-])s2)C1 (configuration not stated),Potency,[1],23.5 µM (active)
same,Potency,[2],20.9 µM (active)
same,Potency,[3],18.7 µM (active)
same,Potency,[16],14.8 µM (active)
same,Potency,[6],29.6 µM (active)
same,Potency,[7],20.9 µM (active)
same,Potency,[17],20.9 µM (active)
same,Potency,[8],26.4 µM (active)
same,Potency,[9],23.5 µM (active)
same,Potency,[11],18.7 µM (active)
same,Potency,[12],16.6 µM (active)
CO[C@H]1C[C@@H]2CC[C@@H](C)[C@@](O)(O2)C(=O)C(=O)N2CCCC[C@@H]2C(=O)O[C@H]([C@H](C)C[C@@H]2CC[C@H](OP(C)(C)=O)[C@H](OC)C2)CC(=O)[C@H](C)C=C(C)[C@@H](O)[C@@H](OC)C(=O)[C@H](C)C[C@H](C)C=CC=CC=C1C,Potency,[20],18.7 µM (active)
same,Potency,[5],inactive
same,Potency,[16],inactive
same,Potency,[6],inactive
same,Potency,[7],inactive
same,Potency,[18],14.8 µM (active)
same,viability,[11],83.3%
same,Potency,[12],inactive
same,Potency,[14],inactive
CCOC(=O)C1=C(N)Oc2ccc(Br)cc2C1C(C#N)C(=O)OCC (configuration not stated),Potency,[1],14.8 µM (active)
same,Potency,[2],20.9 µM (active)
same,Potency,[3],18.7 µM (active)
same,Potency,[4],20.9 µM (active)
same,Potency,[5],16.6 µM (active)
same,Potency,[16],23.5 µM (active)
same,Potency,[7],26.4 µM (active)
same,Potency,[9],9.35 µM (active)
same,Potency,[10],23.5 µM (active)
same,Potency,[11],20.9 µM (active)
same,Potency,[13],18.7 µM (active)
same,Potency,[14],16.6 µM (active)
same,Potency,[19],16.6 µM (active)
CC[C@]1(O)C[C@@H]2CN(CCc3c([nH]c4ccccc34)[C@@](C(=O)OC)(c3cc4c(cc3OC)N(C=O)[C@@H]3C45CCN4CC=C[C@](CC)([C@H]45)[C@@H](OC(C)=O)[C@]3(O)C(=O)OC)C2)C1 (some centres not stated),Potency,[1],23.5 µM (active)
same,Potency,[2],10.5 µM (active)
same,Potency,[15],26.4 µM (active)
same,Potency,[5],18.7 µM (active)
same,Potency,[16],20.9 µM (active)
same,Potency,[6],20.9 µM (active)
same,Potency,[7],23.5 µM (active)
same,Potency,[17],inactive
same,Potency,[8],23.5 µM (active)
same,Potency,[9],20.9 µM (active)
same,Potency,[11],20.9 µM (active)
same,Potency,[12],23.5 µM (active)
COc1cc2ncnc(Nc3ccc(F)c(Cl)c3)c2cc1OCCCN1CCOCC1,Potency,[1],38.2 µM (active)
same,Potency,[2],54 µM (active)
same,Potency,[3],48.1 µM (active)
same,Potency,[4],4.29 µM (active)
same,Potency,[15],48.1 µM (active)
same,Potency,[5],3.03 µM (active)
same,Potency,[16],21.5 µM (active)
same,Potency,[6],48.1 µM (active)
same,Potency,[17],8.55 µM (active)
same,Potency,[8],42.9 µM (active)
same,Potency,[18],1.08 µM (active)
same,Potency,[9],2.15 µM (active)
same,Potency,[10],4.29 µM (active)
same,Potency,[11],67.9 µM (active)
same,Potency,[12],30.3 µM (active)
same,Potency,[13],0.0762 µM (active)
same,Potency,[14],3.03 µM (active)
same,Potency,[19],6.79 µM (active)
COc1cc2nc(-c3ccc(N4CCN(C)CC4)cc3)nc(NCCN3CCOCC3)c2cc1OC,Potency,[1],0.0372 µM (active)
same,Potency,[2],0.0743 µM (active)
same,Potency,[3],0.0418 µM (active)
same,Potency,[15],0.148 µM (active)
same,Potency,[5],0.0187 µM (active)
same,Potency,[16],0.0118 µM (active)
same,Potency,[6],0.132 µM (active)
same,Potency,[7],0.0662 µM (active)
same,Potency,[17],0.132 µM (active)
same,Potency,[8],0.0209 µM (active)
same,Potency,[18],14.8 µM (active)
same,Potency,[9],0.0187 µM (active)
same,Potency,[10],0.166 µM (active)
same,Potency,[11],0.132 µM (active)
same,Potency,[12],0.0209 µM (active)
same,Potency,[13],0.166 µM (active)
same,Potency,[14],0.0372 µM (active)
same,Potency,[19],0.187 µM (active)
